Measured values published in PubChem BioAssay (NCATS).
Values joined by “and” are separate entries in the source; they are usually repeats but may differ in a detail not shown here. Equal entries are not always repeated. Unmarked numbers belong to inactive results. Records with an inconclusive call do not appear. Active and inactive are the calls of the source. The call rests on the fitted dose curve; in most records, active means well fitted curve in the direction sought with a large enough effect; inconclusive means small, poorly fitted or top-dose-only effect, or another doubt; inactive means no such curve, though single readings can be large; an effect the other way counts as inactive or inconclusive.

Assay: Cell Viability - Mesenchymal (AID 546);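 further: cells exposed to compound for 40 hours before reading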
Conditions: mesenchymal cells viability, qHTS; series mostly up to 91.7 µM; activity change, negative = cytotoxicity: at the top concentration
Method in brief: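 AC50 values reflect the drop in intracellular ATP in a human kidney mesenchymal line derived from normal glomeruli. Treatment lasts 40 hr at 37 °C in complete medium, and the signal comes from CellTiter-Glo luminescence.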

Compared with Brc1ccccc1, CCN(CC)c1ccccc1 is higher in “activity change, negative = cytotoxicity” value: 7.82% for the first, 8.65% for the second.

First: CCOP(=S)(OCC)SCSC(C)(C)C
Second: CC(C)(C)OOC(C)(C)C
The “activity change, negative = cytotoxicity” value of the first is higher: 5.92% for the first, 1.06% for the second.

First: C=C(C)C#N
Second: C=CC(=C)C
The “activity change, negative = cytotoxicity” value of the first is lower: 1.3% for the first, 8.04% for the second.

Going from CCSC(=O)Cl to CCCSC(=O)Cl, the “activity change, negative = cytotoxicity” value falls from 0.767% to -3%.

Compared with Cc1cccc([N+](=O)[O-])c1, Cc1ccc([N+](=O)[O-])cc1C is higher in “activity change, negative = cytotoxicity” value: -7.02% for the first, 1.72% for the second.

Going from Nc1c(Cl)c(Cl)nc(C(=O)O)c1Cl to Clc1nc(Cl)nc(Nc2ccccc2Cl)n1, the “activity change, negative = cytotoxicity” value falls from 9.19% to -5.54%.

First: C=C(C)C(=O)OCC1CO1 (configuration not stated)
Second: OCC1CO1 (configuration not stated)
The “activity change, negative = cytotoxicity” value of the first is higher: 0.561% for the first, -0.523% for the second.

Compared with O=[N+]([O-])c1ccc(Cl)c(Cl)c1, Clc1cccc(C(Cl)(Cl)Cl)n1 is higher in “activity change, negative = cytotoxicity” value: -8.18% for the first, 2.17% for the second.

Compared with Cc1ccc2ccccc2c1, Clc1ccc2ccccc2c1 is higher in “activity change, negative = cytotoxicity” value: 3.29% for the first, 7.96% for the second.

First: Nc1ccccc1Cl
Second: C=CCOC(=O)c1ccccc1N
The “activity change, negative = cytotoxicity” value of the first is lower: 5.42% for the first, 5.86% for the second.

First: CC(C)(c1ccccc1)c1ccc(O)cc1
Second: O=NN(c1ccccc1)c1ccccc1
The “activity change, negative = cytotoxicity” value of the first is higher: 14.6% for the first, -0.91% for the second.

Going from S=C=Nc1cccc2ccccc12 to c1ccc2c(c1)CCCC2, the “activity change, negative = cytotoxicity” value falls from 9.28% to 8.39%.

Going from O=NN(CCO)CCO to CCCC(=O)Cl, the “activity change, negative = cytotoxicity” value rises from -1.78% to -0.377%.

Compared with C=CCOC(C)=O, C=CC(=O)OCC is lower in “activity change, negative = cytotoxicity” value: -4.8% for the first, -6.15% for the second.

First: O=C(Cl)/C=C/C(=O)Cl
Second: C=C(Cl)Cl
The “activity change, negative = cytotoxicity” value of the first is higher: 7.58% for the first, 6.63% for the second.

First: ClCBr
Second: CC(O)CCl (configuration not stated)
The “activity change, negative = cytotoxicity” value of the first is lower: 0.722% for the first, 7.13% for the second.

Going from COc1ccc(C=O)cc1OC to c1nc[nH]n1, the “activity change, negative = cytotoxicity” value rises from -12.2% to -1.42%.

With C1CCC2CCCCC2C1 (configuration not stated) the “activity change, negative = cytotoxicity” value was -1.04%.

In the case of [O-][Br+2]([O-])O, the outcome was “inactive”.
In the case of C=CC(N)=O, the outcome was “inactive”.
With N#CCCCl the outcome was “inactive”.
With Cc1ccccc1N the outcome was “inactive”.
For NC(=S)Nc1ccccc1, the outcome was “inactive”.

Assay: Cellular Toxicity (caspase-3) HepG2 (AID 654);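 further: cells exposed to compound for 16 hours before reading; 0% = DMSO alone and 100% = caspase signal from 100 µM tamoxifen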
Conditions: HepG2 caspase-3 activation, luminescence, 0% = DMSO only, 100% = tamoxifen; series mostly up to 92.2 µM; caspase-3 activation: at the top concentration
Method in brief: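 HepG2 cells (1500/well) in complete medium were treated with compounds for 16 hr at 37 °C. Caspase-3/7 activity was then read as luminescence from peptide-aminoluciferin cleavage. AC50 came from Hill fits, normalized to DMSO and 100 uM tamoxifen.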

Going from Brc1ccccc1 to CCN(CC)c1ccccc1, the “caspase-3 activation” value falls from 0.465% to 0.0122%.

Going from CCOP(=S)(OCC)SCSC(C)(C)C to CC(C)(C)OOC(C)(C)C, the “caspase-3 activation” value rises from -0.496% to -0.106%.

Compared with C=C(C)C#N, C=CC(=C)C is lower in “caspase-3 activation” value: 0.447% for the first, 0.236% for the second.

Going from CCSC(=O)Cl to CCCSC(=O)Cl, the “caspase-3 activation” value rises from 0.164% to 3.88%.

Going from Cc1cccc([N+](=O)[O-])c1 to Cc1ccc([N+](=O)[O-])cc1C, the “caspase-3 activation” value falls from 0.238% to -0.549%.

First: Nc1c(Cl)c(Cl)nc(C(=O)O)c1Cl
Second: Clc1nc(Cl)nc(Nc2ccccc2Cl)n1
The “caspase-3 activation” value of the first is higher: 0.676% for the first, -0.27% for the second.

Going from C=C(C)C(=O)OCC1CO1 (configuration not stated) to OCC1CO1 (configuration not stated), the “caspase-3 activation” value rises from 0.00507% to 0.705%.

Compared with O=[N+]([O-])c1ccc(Cl)c(Cl)c1, Clc1cccc(C(Cl)(Cl)Cl)n1 is higher in “caspase-3 activation” value: -0.782% for the first, 0.838% for the second.

Compared with Cc1ccc2ccccc2c1, Clc1ccc2ccccc2c1 is higher in “caspase-3 activation” value: -0.27% for the first, 0.663% for the second.

Compared with Nc1ccccc1Cl, C=CCOC(=O)c1ccccc1N is lower in “caspase-3 activation” value: 1.14% for the first, 1.06% for the second.

First: S=C=Nc1cccc2ccccc12
Second: O=NN(c1ccccc1)c1ccccc1
The “caspase-3 activation” value of the first is higher: 0.612% for the first, 0.0302% for the second.

Compared with O=NN(CCO)CCO, CCCC(=O)Cl is higher in “caspase-3 activation” value: -0.329% for the first, -0.125% for the second.

Compared with C=CCOC(C)=O, C=CC(=O)OCC is lower in “caspase-3 activation” value: 0.144% for the first, -1.24% for the second.

Compared with O=C(Cl)/C=C/C(=O)Cl, C=C(Cl)Cl is higher in “caspase-3 activation” value: -0.088% for the first, 0.252% for the second.

Compared with ClCBr, CC(O)CCl (configuration not stated) is lower in “caspase-3 activation” value: 1.18% for the first, 0.652% for the second.

First: COc1ccc(C=O)cc1OC
Second: c1ccc2c(c1)CCCC2
The “caspase-3 activation” value of the first is lower: -0.865% for the first, 1.12% for the second.

Going from c1nc[nH]n1 to C1CCC2CCCCC2C1 (configuration not stated), the “caspase-3 activation” value falls from 1.51% to 0.304%.

With [O-][Br+2]([O-])O the outcome was “inactive”.
In the case of C=CC(N)=O, the outcome was “inactive”.
In the case of N#CCCCl, the outcome was “inactive”.
With Cc1ccccc1N the outcome was “inactive”.
For NC(=S)Nc1ccccc1, the outcome was “inactive”.

Assay: Cellular Toxicity (caspase-3) Jurkat (AID 655);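 further: cells exposed to compound for 16 h at 37 °C before reading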
Conditions: Jurkat caspase-3 activation, luminescence, DMSO = 0%, tamoxifen = 100%; at 92.2 µM (top of the series)
Method in brief: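 Jurkat cells (5000/well) in complete medium were treated with compounds for 16 hr at 37 °C, then Caspase-Glo 3/7 luminescence was read after 20 min at room temperature. Data normalized to DMSO (basal) and 100 uM tamoxifen (100%); AC50 from Hill fit.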

First: Brc1ccccc1
Second: CCN(CC)c1ccccc1
The caspase-3 activation of the first is lower: -1.45% for the first, -0.552% for the second.

Compared with CCOP(=S)(OCC)SCSC(C)(C)C, CC(C)(C)OOC(C)(C)C is higher in caspase-3 activation: -0.764% for the first, 0.243% for the second.

Compared with Cc1cccc([N+](=O)[O-])c1, Cc1ccc2ccccc2c1 is higher in caspase-3 activation: -1.23% for the first, 1.17% for the second.

Compared with Nc1c(Cl)c(Cl)nc(C(=O)O)c1Cl, Clc1nc(Cl)nc(Nc2ccccc2Cl)n1 is lower in caspase-3 activation: 0.643% for the first, 0.489% for the second.

First: Nc1ccccc1Cl
Second: Clc1ccc2ccccc2c1
The caspase-3 activation of the first is lower: -0.675% for the first, 0.888% for the second.

Going from OCC1CO1 (configuration not stated) to CCCC(=O)Cl, the caspase-3 activation falls from 0.767% to -0.695%.

Going from C=CCOC(C)=O to C=CC(=O)OCC, the caspase-3 activation falls from 0.277% to -0.667%.

Compared with ClCBr, CCCSC(=O)Cl is higher in caspase-3 activation: -0.634% for the first, 0.745% for the second.

Going from c1ccc2c(c1)CCCC2 to O=NN(c1ccccc1)c1ccccc1, the caspase-3 activation rises from -0.484% to 3.48%.

Going from Clc1cccc(C(Cl)(Cl)Cl)n1 to C1CCC2CCCCC2C1 (configuration not stated), the caspase-3 activation rises from -0.503% to 1.3%.

For [O-][Br+2]([O-])O, the caspase-3 activation was -7.93% and -8.01%.
With N#CCCCl the caspase-3 activation was -0.233% and -1.87%.
In the case of NC(=S)Nc1ccccc1, the caspase-3 activation was 1.95% and -1.01%.

Assay: Cellular Toxicity (caspase-3) HUV-EC-C (AID 656)
Conditions: HUV-EC-C cells, caspase-3 activation (apoptosis), vehicle = 0, 100 µM tamoxifen = 100%; series mostly up to 92.2 µM; caspase-3 activation: at the top concentration
Method in brief: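 HUV-EC-C endothelial cells, 1000/well, were pre-incubated 5 hr at 37°C, then exposed to compounds for 16 hr at 37°C. Caspase-Glo 3/7 luminescence was read after 20 min at room temperature. AC50 came from Hill fits, normalized to DMSO and 100 uM tamoxifen.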

Compared with Brc1ccccc1, CCN(CC)c1ccccc1 is higher in “caspase-3 activation” value: -2.87% for the first, 9.88% for the second.

Going from CCOP(=S)(OCC)SCSC(C)(C)C to CC(C)(C)OOC(C)(C)C, the “caspase-3 activation” value falls from 0.263% to -0.887%.

Going from C=C(C)C#N to C=CC(=C)C, the “caspase-3 activation” value falls from 0.402% to -0.154%.

Compared with CCSC(=O)Cl, CCCSC(=O)Cl is lower in “caspase-3 activation” value: -0.541% for the first, -2.37% for the second.

Compared with Cc1cccc([N+](=O)[O-])c1, Cc1ccc([N+](=O)[O-])cc1C is lower in “caspase-3 activation” value: 1.81% for the first, -2.21% for the second.

Compared with Nc1c(Cl)c(Cl)nc(C(=O)O)c1Cl, Clc1nc(Cl)nc(Nc2ccccc2Cl)n1 is higher in “caspase-3 activation” value: 0.542% for the first, 0.666% for the second.

Going from C=C(C)C(=O)OCC1CO1 (configuration not stated) to OCC1CO1 (configuration not stated), the “caspase-3 activation” value falls from 5.43% to -3.35%.

Compared with O=[N+]([O-])c1ccc(Cl)c(Cl)c1, Clc1cccc(C(Cl)(Cl)Cl)n1 is lower in “caspase-3 activation” value: 2.06% for the first, -2.76% for the second.

Compared with Cc1ccc2ccccc2c1, Clc1ccc2ccccc2c1 is lower in “caspase-3 activation” value: 6.62% for the first, -3.36% for the second.

Going from Nc1ccccc1Cl to C=CCOC(=O)c1ccccc1N, the “caspase-3 activation” value rises from 0.0802% to 2.98%.

Compared with CC(C)(c1ccccc1)c1ccc(O)cc1, O=NN(c1ccccc1)c1ccccc1 is lower in “caspase-3 activation” value: 1.52% for the first, -0.654% for the second.

First: S=C=Nc1cccc2ccccc12
Second: c1ccc2c(c1)CCCC2
The “caspase-3 activation” value of the first is higher: 2.09% for the first, 1.86% for the second.

Going from O=NN(CCO)CCO to CCCC(=O)Cl, the “caspase-3 activation” value rises from -5.87% to 5.27%.

First: C=CCOC(C)=O
Second: C=CC(=O)OCC
The “caspase-3 activation” value of the first is higher: -2.67% for the first, -6.53% for the second.

Going from O=C(Cl)/C=C/C(=O)Cl to C=C(Cl)Cl, the “caspase-3 activation” value rises from -6.54% to 10.8%.

Compared with ClCBr, CC(O)CCl (configuration not stated) is lower in “caspase-3 activation” value: -0.675% for the first, -4.18% for the second.

First: COc1ccc(C=O)cc1OC
Second: c1nc[nH]n1
The “caspase-3 activation” value of the first is higher: 2.08% for the first, -0.755% for the second.

For C1CCC2CCCCC2C1 (configuration not stated), the “caspase-3 activation” value was 1%.

In the case of [O-][Br+2]([O-])O, the outcome was “inactive”.
In the case of C=CC(N)=O, the outcome was “inactive”.
For N#CCCCl, the outcome was “inactive”.
With Cc1ccccc1N the outcome was “inactive”.
In the case of NC(=S)Nc1ccccc1, the outcome was “inactive”.
